Screening data: PubChem, National Center for Advancing Translational Sciences (NCATS)
Compounds with a hit are over-represented: about 7.5% of the library has one in this group of screens.
ELG1 genotoxic – qHTS screen for small molecules that induce genotoxicity in human embryonic kidney (HEK293T) cells expressing luciferase-tagged ELG1. HEK293T ELG1-luciferase reporter, luminescence, 16 h. Potency, µM (titrated, usually from 46 µM), actives largely listed as activators. 1.3% of 330,000 active; also: nearly all actives have a fitted effect of over 60% in size
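Genotoxicity was scored as increased ELG1-luciferase reporter signal, measured by ONE-Glo luminescence (30 min, room temperature). Compound or vehicle exposure of the HEK293T reporter cells lasted 16 hr at 37°C.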
NPC1 prom act – qHTS Assay for NPC1 Promoter Activators; Huh7 NPC1 promoter luciferase reporter, 24 h; Potency, µM (doses to about 9.22 µM), hits mostly activators; 2.4% of 320,000 active; also: nearly all actives have a fitted effect of over 60% in size
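Quantitative HTS used a cell-based reporter: Huh7 cells stably bearing the NPC1 promoter upstream of luciferase were treated with compounds for 24 h, and promoter activation was read as luminescence.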
SMN2 splice up – qHTS Assay for Enhancers of SMN2 Splice Variant Expression. HEK293 SMN2-luciferase splicing reporter, luminescence, 30-36 h. Potency, µM (highest dose often 46.1 µM), actives largely listed as activators. 2.8% of 210,000 active. AID 1458, 2008; also: nearly all actives have a fitted effect of over 55% in size
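HEK293 cells carry an SMN2 minigene-luciferase reporter in which exon 7 inclusion puts luciferase in frame. Cells were seeded at 2000 cells/well, attached for 10-12 hours, then exposed to compounds for 30-36 hours at 37C before ONE-Glo luminescence.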
Rab9 promoter act – qHTS Assay for Rab9 Promoter Activators; AID 485297, 2010; Potency, µM (series often up to 9.22 µM), most hits filed as activators; 2.8% of 320,000 active; Huh7 Rab9 promoter-luciferase reporter, luminescence, 24 h; also: nearly all actives have a fitted effect of over 60% in size
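Quantitative HTS format; Huh7 Rab9-luciferase reporter cells (1500/well) receive compound 2 h post-plating, incubate 24 h at 37 °C, then get luciferase reagent for 10 min before luminescence reading.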
FLuc modulator – qHTS profiling assay for firefly luciferase inhibitor/activator using purifed enzyme and Km concentrations of substrates (counterscreen for miR-21 project). purified FLuc, Km substrates, luminescence inhibition. 6.9% of 360,000 active. Luciferin 4-monooxygenase (Photinus pyralis), P08659. Potency, µM (titrated, usually from 57.5 µM), actives largely listed as inhibitors. AID 588342, 2011; also: nearly all actives have a fitted effect of over 55% in size
Target sequence (P08659 whole entry, looked up): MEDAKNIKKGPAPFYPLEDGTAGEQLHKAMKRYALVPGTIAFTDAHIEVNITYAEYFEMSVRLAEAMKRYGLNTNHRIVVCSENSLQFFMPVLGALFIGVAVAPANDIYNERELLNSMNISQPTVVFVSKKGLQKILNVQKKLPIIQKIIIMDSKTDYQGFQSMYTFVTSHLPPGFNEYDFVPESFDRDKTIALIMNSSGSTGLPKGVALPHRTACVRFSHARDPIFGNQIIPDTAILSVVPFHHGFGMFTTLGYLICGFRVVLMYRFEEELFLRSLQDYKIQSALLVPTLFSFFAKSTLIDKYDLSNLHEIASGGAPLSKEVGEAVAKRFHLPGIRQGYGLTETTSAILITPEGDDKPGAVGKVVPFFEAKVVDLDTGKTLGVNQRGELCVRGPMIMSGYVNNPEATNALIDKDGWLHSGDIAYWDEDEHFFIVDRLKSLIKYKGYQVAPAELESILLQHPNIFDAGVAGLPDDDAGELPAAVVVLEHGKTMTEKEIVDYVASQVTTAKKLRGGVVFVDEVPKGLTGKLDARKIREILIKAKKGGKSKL
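Purified P. pyralis luciferase (10nM final) with 10uM D-luciferin and 10uM ATP (Km levels) in 50mM Tris acetate pH 7.5, 10mM Mg acetate, 0.01% Tween-20, 0.05% BSA; qHTS 6-point titration, ~60 µM downward; luminescence read.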
Luc counter – Counterscreen for Luciferase (Kinase-Glo TM) Inhibition. Luciferin 4-monooxygenase (Photuris pensylvanica), Q27757. Kinase-Glo luciferase, ATP luminescence, 8 min. Potency, µM (series often up to 38.3 µM), most hits filed as inhibitors. 0.28% of 200,000 active. AID 1379, 2008; also: nearly all actives have a fitted effect of over 60% in size
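Inhibition of Kinase-Glo luciferase light generation was assessed at 10 uM ATP in pH 7.2 imidazole buffer, with luminescence measured after eight minutes at ambient temperature.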
Hits are given with their value; [ ] = remark or other dose. Calls follow the shape of the dose curve; as a rule, active = well fitted curve in the direction sought with a large enough effect; inconclusive = small, poorly fitted or top-dose-only effect, or another doubt; inactive = no such curve, though single readings can be large; an effect the other way counts as inactive or inconclusive.

Results for CCCn1c(=O)c2sccc2n2c(CCCC(=O)NCCc3ccc(Cl)cc3)nnc12 ?
FLuc modulator: inactive

Results for Fc1ccc(C2=Nn3c(nnc3-c3n[nH]c4c3CCC4)SC2)cc1 ?
ELG1 genotoxic: 18µM; NPC1 prom act: inactive; SMN2 splice up: 20µM; Rab9 promoter act: inactive; FLuc modulator: inactive; Luc counter: inactive

What do the screens show for `CC(C)N(C(=O)CSc1nnc(-c2ccc3c(c2)OCO3)n1C)C(C)C`?
ELG1 genotoxic: inactive; NPC1 prom act: inactive; SMN2 splice up: inactive; Rab9 promoter act: inactive; FLuc modulator: inactive; Luc counter: inactive

What do the screens show for `O=C(O)CCC(=O)Nc1ccc(-c2nc3ccc(C(=O)c4ccccc4)cc3[nH]2)cc1`?
ELG1 genotoxic: inactive; NPC1 prom act: inactive; Rab9 promoter act: inactive; FLuc modulator: 10.7µM

How did COc1ccc(S(=O)(=O)N(C)C[C@H]2Oc3c(NC(=O)NC(C)C)cccc3C(=O)N([C@H](C)CO)C[C@@H]2C)cc1 do in these assays?
ELG1 genotoxic: inactive

How did CC(C)(C)c1ccc(OCCSc2nc(-c3cccs3)nc3cc(=O)[nH]n23)cc1 do in these assays?
FLuc modulator: 15.1µM

What do the screens show for `COc1cccc(C(=O)Nc2cc(-c3ccccc3)no2)c1`?
SMN2 splice up: 15.8µM; FLuc modulator: 1.2µM

How did Cc1nc(Br)c(Br)c(C)c1Br do in these assays?
ELG1 genotoxic: inactive; NPC1 prom act: inactive; Rab9 promoter act: inactive; FLuc modulator: inactive

How did O=C(Nc1cccc(C(F)(F)F)c1)c1cc(-c2ccc(Cl)cc2)on1 do in these assays?
SMN2 splice up: inactive; FLuc modulator: inactive

What do the screens show for `CCn1c(/C=C/c2ccccc2)nc2ccccc21`?
ELG1 genotoxic: inconclusive; NPC1 prom act: 2µM; SMN2 splice up: 7.1µM; Rab9 promoter act: 1.3µM; FLuc modulator: 0.6µM; Luc counter: 10µM

What do the screens show for `Cc1ccccc1/C=N/NC(=O)c1cccnc1`?
ELG1 genotoxic: inactive; NPC1 prom act: inactive; Rab9 promoter act: inactive; FLuc modulator: inconclusive

How did Clc1ccc(N/N=C/c2cccnc2)cc1 do in these assays?
ELG1 genotoxic: inactive; NPC1 prom act: inactive; SMN2 splice up: inconclusive; Rab9 promoter act: inactive; FLuc modulator: 17µM; Luc counter: inactive

How did Cc1cc(OCc2nc3ccccc3s2)ccc1N do in these assays?
ELG1 genotoxic: 2.9µM; NPC1 prom act: 1µM; Rab9 promoter act: 0.56µM; FLuc modulator: 1.5µM

What do the screens show for `O=C(Nc1cccc(Cl)c1)N1N=CCC1c1ccccc1` (stereo unspecified)?
ELG1 genotoxic: inactive; NPC1 prom act: inactive; Rab9 promoter act: inactive; FLuc modulator: inactive

Results for O=C(Nc1nccs1)c1sc2ccccc2c1Cl ?
ELG1 genotoxic: inconclusive; NPC1 prom act: 4µM; SMN2 splice up: 2.5µM; Rab9 promoter act: 1.1µM; FLuc modulator: 0.67µM; Luc counter: inactive

How did Cc1ccc(C(=O)Nc2ccc(O)cc2C(=O)O)cc1C do in these assays?
ELG1 genotoxic: inactive; NPC1 prom act: inactive; SMN2 splice up: inactive; Rab9 promoter act: inactive; FLuc modulator: 3.38µM; Luc counter: inactive

How did COc1ccc(-c2nc(CCNC(=O)c3cccs3)cs2)cc1 do in these assays?
ELG1 genotoxic: inconclusive; NPC1 prom act: inactive; SMN2 splice up: inactive; Rab9 promoter act: inactive; FLuc modulator: 27µM; Luc counter: inactive

How did CCCC(=O)Nc1nc(C)c(-c2csc(Nc3ccccc3C)n2)s1 do in these assays?
ELG1 genotoxic: inactive; NPC1 prom act: inactive; SMN2 splice up: inactive; Rab9 promoter act: inactive; FLuc modulator: inconclusive; Luc counter: inactive

What do the screens show for `NC(=O)C1CCN(Cc2ccc(OCc3ccccc3)cc2)CC1`?
ELG1 genotoxic: inconclusive; NPC1 prom act: 2.5µM; Rab9 promoter act: inconclusive; FLuc modulator: 15µM

Results for CC(NC(=O)C1CC1)c1ccc(-c2ccccc2)cc1 (stereo unspecified) ?
ELG1 genotoxic: inactive; NPC1 prom act: inactive; Rab9 promoter act: inactive; FLuc modulator: inactive

Results for Cc1cccnc1Nc1nc(-c2ccc(O)cc2O)cs1 ?
ELG1 genotoxic: inconclusive; NPC1 prom act: inconclusive; Rab9 promoter act: 3.2µM; FLuc modulator: 15µM

Results for O=C(Nc1ccc(CN2CCOCC2)cc1)c1ccc2ccccc2c1 ?
ELG1 genotoxic: inconclusive; NPC1 prom act: 1µM; Rab9 promoter act: 1.4µM; FLuc modulator: 8.5µM

How did O=C(O)c1cc(N/N=C/C=C/c2ccccc2[N+](=O)[O-])ccc1Cl do in these assays?
ELG1 genotoxic: inconclusive; NPC1 prom act: 1.4µM; Rab9 promoter act: 3.5µM; FLuc modulator: 19µM

How did CCOC(=O)Nc1cc(Br)c2c(c1)OCCO2 do in these assays?
ELG1 genotoxic: 23µM; NPC1 prom act: inactive; Rab9 promoter act: inactive; FLuc modulator: inconclusive; Luc counter: inactive

Results for CN(C)S(=O)(=O)c1ccc(NC(=O)/C=C/c2ccccc2Cl)cc1 ?
ELG1 genotoxic: inactive; NPC1 prom act: inactive; SMN2 splice up: inactive; Rab9 promoter act: inactive; FLuc modulator: 21µM; Luc counter: inactive

Results for COc1ccc(/C=N/NS(=O)(=O)c2ccc(C)cc2)cc1OC(=O)c1ccccc1 ?
SMN2 splice up: inactive; FLuc modulator: inactive; Luc counter: inactive

How did CN1CCN(c2oc(-c3ccccc3)nc2S(=O)(=O)c2ccc(Br)cc2)CC1 do in these assays?
ELG1 genotoxic: inactive; NPC1 prom act: inactive; Rab9 promoter act: inactive; FLuc modulator: inactive

Results for CCCn1c(COc2ccccc2OC)nc2ccccc21 ?
ELG1 genotoxic: inactive; NPC1 prom act: inactive; Rab9 promoter act: inactive; FLuc modulator: inconclusive

What do the screens show for `C/C=C\C=C/C(=O)Nc1cccc(C2=NOC3(C2)C[C@@H](C(N)=O)N(C(=O)/C=C/CC)C3)c1` (stereo partly specified)?
ELG1 genotoxic: inactive; NPC1 prom act: inactive; Rab9 promoter act: inactive; FLuc modulator: 17µM

What do the screens show for `Cn1cc(Br)c(C(=O)NNC(=O)Cc2ccc(Cl)cc2)n1`?
ELG1 genotoxic: inactive; NPC1 prom act: inactive; Rab9 promoter act: inactive; FLuc modulator: inactive

How did COC(=O)CNC(=O)C1CCN(S(=O)(=O)c2cnc[nH]2)CC1 do in these assays?
ELG1 genotoxic: inactive; NPC1 prom act: inactive; Rab9 promoter act: inactive; FLuc modulator: inactive

Results for C=CCN(C(=O)CNC(=O)c1ccco1)C(C(=O)NC1CCCC1)c1ccc(OC)cc1 (stereo unspecified) ?
ELG1 genotoxic: inactive; NPC1 prom act: inactive; Rab9 promoter act: inactive; FLuc modulator: inactive
